Inhibition data for 15 molecules are collected here from ChEMBL document CHEMBL4513146, “CO-ADD screening of Karazin Kharkiv National University (Ukraine) compounds”.

Potency and affinity values are given separately.

This experiment concerns Klebsiella pneumoniae. As to conditions: Concentration 32 ug.mL-1;; ASSAY_TEST Inhibition of Bacterial Growth; detection method Absorption (OD600); MEDIA CAMHB; plate type 384well; NBS; CORNING #3640; time 18 hr.
Broadly, the Inhibition is the drop in the measured response relative to a control, in per cent. As to `Cc1cc2nn(CC(=O)NCc3ccco3)c(=O)n2c(Nc2ccc(C)c(F)c2)n1`, the Inhibition was 7.94%.
For `CCOc1ccc(-n2ccn3c(SCC(=O)c4ccc(F)cc4)nnc3c2=O)cc1` the value was 1.88%; for `COc1ccc(NC(=O)Cn2nc3c4cc(-c5ccc(C)c(C)c5)nn4ccn3c2=O)cc1OC`, 13.24%.
The value for `O=C(Cn1nc2c(SCc3ccccc3)nccn2c1=O)NCc1ccc(Cl)cc1` was -3.05%; that for `Cc1ccc(NC(=O)Cn2nc3c(Oc4ccccc4)nccn3c2=O)c(Cl)c1` was -7.35%.
The value for `O=C(Cn1nc2c3sc(N4CCCC4)nc3ncn2c1=O)Nc1cccc(Br)c1` was 18.9%.
Take `Cc1ccc(NC(=O)Cn2nc3c(Sc4ccccc4)nccn3c2=O)c(Br)c1`: the Inhibition is reported as 0.72%.
For `COc1cccc(Oc2nccn3c(=O)n(CC(=O)Nc4ccc(OC)c(Cl)c4)nc23)c1` the value was 9.28%.
For `CC(C)c1nnc2c(SCC(=O)Nc3ccccc3Br)nc3ccccc3n12` the value was 12.82%.
The value for `COC(=O)c1ccccc1NC(=O)Cn1nc2c(Oc3cccc(OC)c3)nccn2c1=O` was -16.2%.
Turning to `CCN(C(=O)Cn1nc2cc(C)nc(Nc3ccc(C)c(F)c3)n2c1=O)c1ccccc1`, the Inhibition is 13.32%.
For `Cc1cc(C)cc(N(Cc2c(F)cccc2Cl)S(=O)(=O)c2cccn3cnnc23)c1` the value was 7.41%.
The value for `CC(C)c1ccc(NC(=O)Cn2nc3c(N4CCCC4)nccn3c2=O)cc1` was 11.79%; that for `CCc1ccc(N(Cc2ccc(F)cc2)S(=O)(=O)c2cccn3c(CC)nnc23)cc1` was 6.32%; that for `O=C(NCc1ccccc1)c1ccc2nn(CC(=O)N3CCN(c4ccc(F)cc4)CC3)c(=O)n2c1` was -0.37%.
